Laboratory results taken from PubChem BioAssay AID652208 (Broad Institute, 2013).
Measured potencies and affinities stand elsewhere. Active and inactive are the calls of the source.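 How the source made its calls: active means Loss of cell signal with fitted half-effect dose at or below twice the top valid tested dose; inconclusive means Poor fit, or flat fit from -70 to -30 percent; inactive means Half-effect above limit, rising signal, or flat within 30 percent.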

test: HEK293T cell cytotoxicity, dose response, cytotoxicity control for HIV Vif inhibitor project, cherry-picks (AID 652208); details: HEK293T viability, CellTiter-Glo luminescence, 24 h; series mostly up to 26 µM

Structure (SMILES)	outcome
CN1CCc2c(sc(NC(=O)c3cc(Cl)sc3Cl)c2C(N)=O)C1	inactive
CCOc1ccc(N2C(=O)/C(=C/c3cccs3)N(CC(=O)OC)C2=S)cc1	inactive
O=S(=O)(Nc1nc2ccccc2nc1NCc1ccco1)c1ccc(Cl)cc1	inactive
CCN1CCc2c(sc(N)c2C(N)=O)C1	inactive
COc1cc2ccccc2cc1C(=O)Nc1ccc(Cl)cn1	inactive
Cc1ccc2c(c1)C1CN(C)CCC1N2S(=O)(=O)c1cccc(C(F)(F)F)c1 (configuration not stated)	inactive
COc1ccccc1C(=O)COC(=O)C1(C)CC1(Cl)Cl (configuration not stated)	inactive
CCOc1ccc2nc(NS(=O)(=O)Cc3ccccc3)sc2c1	inactive
COc1ccccc1Nc1nnc(C)c(=O)[nH]1	inactive
CCCCOc1cccc2c(=O)n(CC(=O)Nc3ccc4c(c3)OCCO4)ccc12	inactive
O=C(CCCCn1ccc(=O)[nH]c1=O)Nc1ccc(O)c(C(=O)O)c1	inactive
Cc1ccc(NC(=O)Cn2ncn3c(cc4ccccc43)c2=O)c(C)c1	inactive
C[C@@H]1CN([C@H](C)CO)C(=O)CCCn2cc(nn2)CO[C@H]1CN(C)C(=O)c1ccccc1	inactive
COc1ccc(C(=O)NCc2oc(-c3ccccc3)cc2C(=O)O)cc1	inactive
Cc1nc(-c2ccccc2OC(F)(F)F)[nH]c(=O)c1Cl	inactive
O=C(COC(=O)c1ccccc1Br)NC1CCCC1	inactive
COc1ccc(OC)c(NC(=O)c2nc(-c3ccccc3)oc2C)c1	inactive
CC(C)C(=O)N=C1SC2CS(=O)(=O)CC2N1Cc1ccccc1 (configuration not stated)	inactive
Cc1cc(NS(=O)(=O)c2ccc(NC(=O)c3ccc(Cl)cc3Cl)cc2)no1	inactive

Structure (SMILES)	outcome
Oc1ccc(-c2nc(-c3ccc(O)c(O)c3)cs2)cc1	inactive
Cc1cccc(Nc2nc(-c3ccc(O)c(O)c3)cs2)n1	inactive
COc1ccc(-c2cc(C(F)(F)F)n3nc(C(=O)NCc4ccco4)c(Cl)c3n2)cc1	inactive
COc1ccc(NC(=O)Cn2nnc(C(=O)Nc3ccccc3C)c2N)cc1	inactive
COc1cc(/C=C/C(=O)O)ccc1S(=O)(=O)N1CCCc2ccccc21	inactive
COc1ccc(-c2csc(-c3cccnc3)n2)cc1C	inactive
COc1cc(C(=O)NCCc2cn3ccc(C)cc3n2)cc(OC)c1OC	inactive
COc1ccccc1Oc1coc2cc(OCC(N)=O)ccc2c1=O	inactive
COc1cc(CNCc2ccccc2)c(Br)cc1OC1CCCC1	inactive
O=C(CCCCCn1c(=S)[nH]c2ccc(N3CCOCC3)cc2c1=O)NCc1ccccc1Cl	inactive
CCCCCCOC(=O)C(C#N)c1nc2ccccc2nc1N1CCOCC1 (configuration not stated)	inactive
COc1cccc(N2CCN(C(=O)c3ccc(CS(=O)c4ccc(C)cc4)o3)CC2)c1 (configuration not stated)	inactive
NS(=O)(=O)c1ccc(NC(=O)CCC(=O)N2CCOCC2)cc1	inactive
CCn1c(CC(=O)Nc2ccccc2)nnc1SCC(=O)Nc1nnc(C)s1	inactive
COc1c(Br)cc(Br)cc1/C=C1/C(=O)N=C(N)N1C	inactive
COc1cc(-c2cnc3c(NC=O)cc(-c4cccc(NC(C)=O)c4)cn23)cc(OC)c1OC	inactive
COc1ccc(CN(C(=O)Cn2nnc(-c3ccc(C)o3)n2)C(C(=O)NCC2CCCO2)c2ccco2)cc1 (configuration not stated)	inactive
COc1cc(Nc2nc3ccccc3n3nnnc23)cc(OC)c1OC	inactive
